Test results published in PubChem BioAssay (EPA / NIEHS).
Records with an inconclusive call do not appear. The source made the active and inactive calls. The calls were made as follows: active = hit-call score of the fitted dose curve at least 0.9, where 1 is the maximum; inconclusive = response in the unintended direction; inactive = score below 0.9.

Each compound was assayed against Estrogen receptor (Homo sapiens) (UniProt P03372) (assay: OT_ER_ERaERa_0480: Odyssey Thera (OT) 8-hour HEK293T Protein-Complementation Assay for Estrogen Receptor-alpha/-alpha Homodimer (AID 2283351);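 also: rise in fluorescence from reassembled reporter fragments on ERα LBD homodimer in nucleus or whole cell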).
Sequence of Estrogen receptor (Homo sapiens) (P03372 whole entry, looked up, the tested form may be a part): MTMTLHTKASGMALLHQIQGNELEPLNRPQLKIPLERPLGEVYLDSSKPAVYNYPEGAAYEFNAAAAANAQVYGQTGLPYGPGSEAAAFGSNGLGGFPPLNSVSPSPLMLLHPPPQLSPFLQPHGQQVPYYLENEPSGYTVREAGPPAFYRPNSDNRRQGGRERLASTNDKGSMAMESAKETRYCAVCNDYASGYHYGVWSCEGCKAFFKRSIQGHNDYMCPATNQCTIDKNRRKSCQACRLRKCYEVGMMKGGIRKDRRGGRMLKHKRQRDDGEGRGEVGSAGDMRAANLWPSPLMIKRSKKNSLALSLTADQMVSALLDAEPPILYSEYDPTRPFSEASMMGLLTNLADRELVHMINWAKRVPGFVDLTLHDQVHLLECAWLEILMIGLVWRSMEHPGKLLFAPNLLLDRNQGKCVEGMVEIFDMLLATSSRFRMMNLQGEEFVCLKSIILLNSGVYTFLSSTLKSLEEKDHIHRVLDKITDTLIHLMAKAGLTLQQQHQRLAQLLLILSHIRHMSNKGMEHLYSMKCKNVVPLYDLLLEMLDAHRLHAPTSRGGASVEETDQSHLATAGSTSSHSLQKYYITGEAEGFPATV
Experimental: OT_ER_ERaERa_0480 is a cell-based assay that uses HEK293T, a human kidney cell line, with measurements taken at 8 hours after chemical dosing in a 384-well plate.OT_ER_ERaERa_0480 is one of one assay component(s) measured or calculated from the OT_ER_ERaERa_0480 assay. It is designed to make measurements of protein fragment complementation, a form of binding reporter, as detected with fluorescence intensity signals by Protein-fragment Complementation technology.Data from the assay component OT_ER_ERaERa_0480 was analyzed into 1 assay endpoint. This assay endpoint, OT_ER_ERaERa_0480, was analyzed in the positive analysis fitting direction relative to DMSO as the negative control and baseline of activity. Using a type of binding reporter, measures of receptor for gain-of-signal activity can be used to understand the binding at the pathway-level as they relate to the gene ESR1. Furthermore, this assay endpoint can be referred to as a primary readout, because the performed assay has only produced 1 assay endpoint. To generalize the intended target to other relatable targets, this assay endpoint is annotated to the nuclear receptor intended target family, where the subfamily is steroidal.
Protein-fragment complementation assay, or PCA, is a method for the identification and quantification of protein-protein interactions. In the PCA, the proteins of interest ("bait" and "prey") are each covalently linked to fragments of a third protein (e.g. DHFR, which acts as a "reporter"). Interaction between the bait and the prey proteins brings the fragments of the reporter protein in close proximity to allow them to form a functional reporter protein whose activity can be measured. The OT ER alpha / ER alpha assay is a homodimer PCA of the ligand binding domain (amino acids 310-547) of human ER alpha stably expressed in HEK293T cells. […] Fluorescent signal in the basal state of the assay is very low and is primarily punctuate and cytoplasmic. Modulation of this assay is quantified as an increase in mean fluorescence intensity in the nucleus (for agonists) or in the nucleus and cytoplasm (antagonists) relative to vehicle controls, and can be quantified on a high content imaging device or a laser scanning cytometer. The latter instrument is favored for this assay because of the rapid mode of data acquisition, the ability to acquire data from the entire cell population in a well (as opposed to a fraction of the well on the high content devices) and the larger dynamic range typically achieved with this instrument. To assess sensitivity of the ER alpha/ER alpha LBD assay to ligand, cells were treated with the ER agonist 17 beta-estradiol (E2) in 10-point concentration- response format for 8 hours and monitored response on a laser scanning plate cytometer (Acumen eX3; TTP Lab Tech).
In the case of `C=CC(C)CCCC(C)(C)O` (stereo not given), the outcome is reported as “inactive”.
In the case of `CC(C)C(=O)c1ccccc1`, the outcome is reported as “inactive”.
With `CCCCCCCCOC(=O)c1ccc(O)cc1` the AC50 was 20.9 µM (active).
`CC1=CCC(C(C)C)=CC1` was tested, and the outcome was “inactive”.
`CCCCCCCCCCO[C@@H]1O[C@H](CO)[C@@H](O)[C@H](O)[C@H]1O` was tested, and the outcome was “inactive”.
`c1ccc(Cc2ccccc2)cc1` was tested, and the outcome was “inactive”.
`CC(O)CN` (stereo not given) was tested, and the outcome was “inactive”.
In the case of `CC(=O)CC(=O)N(C)C`, the outcome is reported as “inactive”.
With `CC(=O)c1ccc2ccccc2c1` the outcome was “inactive”.
For `CCCCCCCCCCCCOCCOS(=O)(=O)O`, the outcome was “inactive”.
`CCCc1ccc(N)cc1` was tested, and the outcome was “inactive”.
With `CCCCCCCCCCCCS` the outcome was “inactive”.
For `[O-]/[N+](=N\O)c1ccccc1`, the outcome was “inactive”.
For `O=C(O)CS`, the outcome was “inactive”.
`FC(F)(F)c1ccc(Cl)c(Cl)c1` was tested, and the outcome was “inactive”.
With `C=CCCCCCCCCC(=O)OCC` the outcome was “inactive”.
`NC(N)=S` was tested, and the outcome was “inactive”.
`CCCO[Si](OCCC)(OCCC)OCCC` was tested, and the outcome was “inactive”.
For `CCCCN(CCCC)CCCCCCN(CCCC)CCCC`, the outcome was “inactive”.
`OC[C@@H](O)[C@H](O)[C@@H](O)[C@@H](O)CO` was tested, and the outcome was “inactive”.
In the case of `Cc1cccc(O)c1`, the outcome is reported as “inactive”.
With `NCCN1CCNCC1` the outcome was “inactive”.
With `[Na+]` the outcome was “inactive”.
In the case of `CCNC(=S)NCC`, the outcome is reported as “inactive”.
With `CC(=O)OC(C)(C)C1CC=C(C)CC1` (stereo not given) the outcome was “inactive”.
For `COc1cc(OC)c2ccc(=O)oc2c1`, the outcome was “inactive”.
With `c1coc(CNc2ncnc3nc[nH]c23)c1` the outcome was “inactive”.
For `CN(C)C(=O)Nc1ccccc1`, the outcome was “inactive”.
In the case of `CCC(C)(C)C1CCC(OC)CC1` (stereo not given), the outcome is reported as “inactive”.
In the case of `COc1ccccc1O`, the outcome is reported as “inactive”.
In the case of `COc1ccc(OC)cc1`, the outcome is reported as “inactive”.
For `CCO[Si](CC)(OCC)OCC`, the outcome was “inactive”.
For `CC(C)(C)c1cccc(O)c1`, the AC50 was 60.2 µM (active).
In the case of `CC(O)CNCC(C)O` (stereo not given), the outcome is reported as “inactive”.
In the case of `Cc1cccc(C)c1`, the outcome is reported as “inactive”.
`CCCCOCCOCCO` was tested, and the outcome was “inactive”.
With `CC(=O)c1ccc(O)cc1` the outcome was “inactive”.
In the case of `CC(=O)OC/C=C(C)/C=C/C=C(C)/C=C/C1=C(C)CCCC1(C)C`, the outcome is reported as “inactive”.
For `CCC(C)(C)C1CCC(=O)CC1`, the outcome was “inactive”.
In the case of `CC1=CCC(C(C)(C)O)CC1` (stereo not given), the outcome is reported as “inactive”.
